We go through 88 molecules from PubChem BioAssay AID463173 (ICCB-Longwood Screening Facility, Harvard Medical School, 2010).

Among all 52,000 compounds or so, about 1,700 (3.3%) were called active. Cut-off read from the data, not from the text of the source: active = survival mostly below about 52% (no sharp cut-off); inactive = mostly above about 56%. The list comes from a sample in which actives are over-represented; it also holds similar structures and randomly drawn compounds.

This assay relates to Wild type. In words: growth inhibition of S. aureus wild type versus tarO mutant, primary screen, teichoic acid synthesis inhibitors, RN4220, OD600 (AID 463173). The conditions noted are these: S. aureus RN4220 wild type/DeltatarO growth, OD600, 18 h, hits give low values, screened at 18.75 µg/mL (by protocol).
Consider `COc1cc(C(=O)N(CCc2ccccc2)C2CC3CCC(C2)N3C)cc(OC)c1OC` (stereo not drawn), for which the survival was 104% (inactive).
Consider `Cc1ccc(N2CC(NC(=O)Cc3cccs3)CC2=O)cc1C` (stereo not drawn), for which the survival is 19% (inactive).
For `CCOC(=O)c1ccc(Nc2nc3nonc3nc2NCc2ccco2)cc1` the value was 35% (inactive); for `O=C(CCC1CCCC1)N1CCN(C(=O)Cc2ccccc2)CC1`, 94% (inactive); for `Cc1cc2nn(-c3ccccc3)nc2cc1NC(=O)c1cccc2c(Cl)cccc12`, 70% (inactive).
With `COc1ccc(-c2cn3c(n2)sc2cc(C(=O)Nc4cc(OC)cc(OC)c4)ccc23)cc1`, the survival was 98% (inactive).
For `CSc1ncc(C(=O)NCc2ccc(F)cc2)c(-c2ccccc2)n1` the value was 87% (inactive); for `CCOC(=O)c1oc2c(c1C)-c1nn(Cc3cccc(Cl)c3)cc1CC2`, 66% (inactive).
Regarding `COc1cccc(OC)c1C(=O)Nc1ccc(-c2nc3ncccc3o2)cc1`, the survival was 88% (inactive).
With `COc1cccc(NC(=O)CSc2nccn2C2CCCC2)c1` the figure was 73% (inactive); with `CCCSc1ncc(Cl)c(C(=O)Nc2scc(-c3ccc(C)cc3)c2C(=O)OCC)n1`, 87% (inactive).
As to `CCc1ccc(NC(=O)Cn2nnc(C(=O)NCc3ccc(C)cc3)c2N)cc1`, the survival is 69% (inactive).
Take `Cc1[nH]c(=O)[nH]c(=O)c1/C=N\NC(=O)c1cc2ccccc2o1`: the survival was 111% (inactive).
With `O=C(CSc1nc(=O)n(Cc2ccco2)c2c1CCC2)Nc1cccc(F)c1` the figure was 72% (inactive); with `O=C(CSc1nc(-c2cccs2)cc(C(F)(F)F)n1)Nc1ccccc1Cl`, 99% (inactive); with `CCCCN(C)C(=O)c1ccc2c(=O)n3nc(Nc4cc(C)ccc4C)sc3nc2c1`, 140% (inactive).
Turning to `COc1ccc(C(=O)NCC(c2ccc3c(c2)OCO3)N2CCN(C)CC2)cc1` (stereo not drawn), the survival was 60% (inactive).
For `Cc1ccc(-c2nc3c(c(SCc4ccc(Br)cc4)n2)Cc2c(CO)cnc(C)c2O3)cc1` the value was 81% (inactive).
With `Cn1nc(C(=O)N2CCN(c3cccc(Cl)c3)CC2)c2c1-c1ccccc1S(=O)(=O)C2` the figure was 46% (inactive); with `Cc1cc(F)ccc1NC(=O)C1CCCN(C(=O)c2cnn(-c3ccccc3)c2-n2cccc2)C1` (stereo not drawn), 85% (inactive); with `NNC(=O)CCC(=O)Nc1ccccc1`, 112% (inactive).
With `Cc1ccc(Cl)cc1N1CCN(C(=O)CCS(=O)(=O)c2cc(Br)cc3c2N(C(=O)C2CC2)CC3)CC1` the figure was 80% (inactive); with `CNS(=O)(=O)c1cn(CC(=O)Nc2ccc(F)cc2F)cc1S(=O)(=O)NC`, -3% (active); with `Cc1cccc(N2CCN(C(=O)C3CCN(c4ncnc5c4nc4n5CCCCC4)CC3)CC2C)c1` (stereo not drawn), 1% (active).
Regarding `Cc1oc(-c2ccc(C(=O)NCCc3ccc(Cl)cc3)cc2)nc1CSc1ccccc1`, the survival is 59% (inactive).
For `CCCn1cc(S(=O)(=O)c2ccc(OC)cc2)c(=O)c2cc(F)c(N3CCCC(C)C3)cc21` (stereo not drawn) the value was 71% (inactive); for `CC(=O)N1c2ccc(S(=O)(=O)NCC3CCC(C(=O)Nc4cccc(C)c4)CC3)cc2CC1C` (stereo not drawn), 91% (inactive).
With `Cc1nc2nc(SCC(=O)NCCc3ccc(Cl)cc3)nn2c(C)c1Cc1c(F)cccc1Cl` the figure was -2% (active).
For `O=C(NCc1ccc(F)cc1)c1c2c(nc3ccccc13)C(=O)N(C1CCCCC1)C2` the value was 99% (inactive); for `CCc1cccc(C)c1Nc1c(-c2ccsc2)nc2ncccn12`, 66% (inactive).
In the case of `CCCOc1ccc(-c2nc(N3CCC(C)CC3)c3ccccc3n2)cc1`, the survival was -2% (active).
For `CCOCCCNC(=O)C(c1ccccc1)N(Cc1ccc2c(c1)OCO2)C(=O)c1ccc(NC(C)=O)cc1` (stereo not drawn) the value was 70% (inactive); for `Cn1c(=O)c2c(-c3ccccc3)n3c(c2n(C)c1=O)C(c1cc(Cl)ccc1O)Nc1ccccc1-3` (stereo not drawn), -9% (active).
Turning to `COc1ccc(NC(=O)c2cc3c([nH]c2=O)CC(c2ccccc2)CC3=O)cc1` (stereo not drawn), the survival is 63% (inactive).
With `Cc1ccc(CSc2ccc3nnc(CCNS(=O)(=O)c4ccc(C)cc4)n3n2)cc1` the figure was 82% (inactive); with `Cc1ccc(-n2nc(C)c(C(=O)NCCCN3CCN(c4cccc(Cl)c4)CC3)c2-n2cccc2)cc1`, -2% (active).
With `CCOc1ccc2[nH]c(=O)c(-c3nc4cccc(C)n4c3NCc3ccco3)cc2c1` the figure was 108% (inactive).
Turning to `COC(=O)c1c(NC(=O)COc2cc(C)ccc2C(C)C)sc2c1CCC(C)C2` (stereo not drawn), the survival was 66% (inactive).
With `CC(=O)c1cc2c(cc1N/C(=N/S(=O)(=O)c1ccc(C)cc1)c1ccc(Cl)cc1)OCO2` the figure was 10% (active); with `COc1ccc(C)cc1NC(=O)Cn1c(=O)oc2cc(S(=O)(=O)N3CCCCC3)ccc21`, 94% (inactive); with `Cc1nc2c(c(C)nn2-c2ccccc2)c(C)c1CCC(=O)Nc1ccccc1`, 87% (inactive).
For `CCn1c(SCC(=O)OC2CCCCC2)nnc1-c1ccc(OC)cc1` the value was 113% (inactive).
For `Cc1cccc(N2CCN(C(=O)C3CCN(Cc4nc(-c5ccc(Cl)cc5)oc4C)CC3)CC2)c1C` the value was 47% (inactive).
Take `Cc1ccccc1C(=O)Nc1nc2c(s1)CC(C(C)(C)C)CC2` (stereo not drawn): the survival is 124% (inactive).
Consider `CCOc1ccc(C2CC(=O)c3c([nH]c(C(=O)OC4CCCCCC4)c3C)C2)cc1` (stereo not drawn), for which the survival is 79% (inactive).
For `CCCNC(=O)CN1CCN(c2ccc(NC(=O)c3ccc(OC)cc3)cc2C(=O)O)CC1` the value was 87% (inactive); for `COc1ccc(-n2nc3cc(C)c(NC(=O)COc4cccc(C)c4)cc3n2)cc1`, 78% (inactive); for `Cc1cccn2c(=O)c3cc(C(=O)NC(C)C)n(C)c3nc12`, 82% (inactive).
Take `COc1ccc(N2CC(NC(=O)/C=C\c3ccccc3)CC2=O)cc1` (stereo not drawn): the survival was 101% (inactive).
With `COc1ccc(C(CC(=O)Nc2ccc(C)c(C)c2)N2Cc3ccccc3C2=O)cc1OC` (stereo not drawn) the figure was 66% (inactive); with `COc1ccc(CNC(=O)CCn2nc(C)c3c(C)n(-c4ccccc4)nc3c2=O)cc1OC`, -2% (active).
With `CCOC(=O)c1cccc(NS(=O)(=O)c2cc(Br)cc3c2N(C(=O)C2CC2)CC3)c1` the figure was 151% (inactive); with `COC(=O)c1ccc(NC(=O)CN2C(=O)c3cccc4cccc2c34)cc1`, 85% (inactive).
With `Cc1ccc([N+](=O)[O-])cc1NC(=O)CN(c1ccccc1)S(=O)(=O)N(C)C` the figure was 69% (inactive); with `COC(=O)c1ccc(NC(=O)CC2C(=O)N(c3cccc(OC)c3)C(=O)N2C(C)C)cc1` (stereo not drawn), 78% (inactive).
For `COc1cc(NS(=O)(=O)c2ccc3[nH]c4c(c3c2)CCCCCC4)cc(OC)c1`, the survival is 57% (inactive).
With `CC1CN(C(=O)C(C)Sc2nc(-c3ccccc3)cc(C(F)(F)F)n2)CC(C)O1` (stereo not drawn) the figure was 101% (inactive); with `Cn1ccc2cc(S(=O)(=O)N3CCN(C(=O)Nc4cccc(F)c4)CC3)ccc21`, 74% (inactive).
With `N#C/C(=C\c1ccc(-c2ccc(F)cc2F)o1)c1nc2ccccc2[nH]1` the figure was 38% (inactive); with `CCOc1cc(C(=O)NCCc2csc3nc(-c4ccccc4F)nn23)cc(OCC)c1OCC`, 87% (inactive); with `C=Cc1ccc(CN2C(=O)N(c3ccc(C)c(C)c3)S(=O)(=O)c3ccccc32)cc1`, 71% (inactive).
Turning to `CCc1ccc(N(CC(=O)NCC2CCCO2)S(C)(=O)=O)cc1` (stereo not drawn), the survival is 112% (inactive).
As to `O=C(CCCCCn1c(=O)c2sccc2n(Cc2ccc(Cl)cc2)c1=O)NCc1ccc2c(c1)OCO2`, the survival is 86% (inactive).
With `COc1cccc(CNS(=O)(=O)c2ccc(-c3cc(C(F)(F)F)on3)s2)c1` the figure was 87% (inactive); with `CCC1=NN(C(=O)Cc2ccccc2)C(O)(c2ccccc2)C1` (stereo not drawn), 107% (inactive).
For `Fc1ccc(Cn2c(-c3cccc(Br)c3)nc3ccccc32)cc1`, the survival was 120% (inactive).
With `Cc1cc(C)c(S(=O)(=O)NCCc2sc3nc(-c4ccc(F)cc4)nn3c2C)c(C)c1` the figure was 63% (inactive).
For `COC(=O)c1cccc(NC(=O)c2nsc3ccccc23)c1` the value was 0% (active).
For `CCCCCn1c(NCc2ccccc2OC)nc2ccccc21` the value was -5% (active); for `COc1ccc(C)cc1-n1c(-c2ccc(Cl)cc2)cc2c1CC(C)(C)CC2=O`, 94% (inactive); for `Cc1nn(-c2ccccc2)c2sc(C(=O)Nc3cccc(Br)c3)cc12`, 36% (inactive).
For the molecule `Cc1ccc(Cn2c(CO)cnc2SCC(=O)Nc2ccc(C)c(Cl)c2)cc1`, the survival was -6% (active).
With `COc1ccc(OCc2nc3ccccc3n2C(C)c2ccccc2)cc1` (stereo not drawn) the figure was -2% (active).
With `CCCS(=O)(=O)Nc1cccc(-c2cn3ccsc3n2)c1` the figure was 159% (inactive); with `COc1ccc(OC)c(NC(=O)CN2C(=O)CCc3cc(S(=O)(=O)N4CCCCC4)ccc32)c1`, 0% (active).
With `Cc1cccc(C2C=C(c3ccc(C)c(C)c3)Nc3nnnn32)c1` (stereo not drawn) the figure was 1% (active).
For the molecule `CCOC(=O)c1ccc(Nc2nc3nonc3nc2Nc2cccc(C)c2C)cc1`, the survival was 0% (active).
With `COc1ccc(-c2cn3c(n2)sc2cc(C(=O)NCCCN4CCCCCC4)ccc23)cc1` the figure was 66% (inactive).
With `Cc1cccc(Nc2nc3nonc3nc2N/N=C\c2cccs2)c1C` the figure was 96% (inactive); with `Cc1c(Cl)cccc1-n1ncc(C(=O)NC2CCCC2)c1C1CCN(C(=O)OC(C)(C)C)CC1`, 66% (inactive); with `COc1cc2c(cc1OC)C(COc1cc(C)cc(C)c1)N(C(=O)c1ccc(S(=O)(=O)N3CCCC3)cc1)CC2` (stereo not drawn), 45% (inactive).
For `CCN(CCCNC(=O)CN1N=C(c2ccc(OC)cc2)CCC1=O)c1cccc(C)c1` the value was 124% (inactive).
On to `CN1CCc2c(sc3c2C(=O)NC(c2ccc(OC(=O)c4ccc(Cl)cc4)cc2)N3)C1` (stereo not drawn), for which the survival was 75% (inactive).
For `CCn1c(=O)c2cc(C(=O)N(CCN(C)C)Cc3ccccc3)sc2c2ccccc21` the value was 75% (inactive).
For `Cn1c(=O)c2c(-c3ccccc3)n3c(c2n(C)c1=O)C(c1ccco1)Nc1ccccc1-3` (stereo not drawn) the value was 85% (inactive); for `COC(=O)CCN(C(=O)c1c(C)oc2ncnc(N3CCOCC3)c12)c1ccccc1`, 0% (active); for `O=C(c1cccn1-c1nnc(N2CCCCC2)s1)N1CCN(c2ccccc2)CC1`, -3% (active).
As for `COc1ccc(N2CCN(CC(O)COc3ccc(C(C)C)c(C)c3)CC2)cc1` (stereo not drawn), the survival is 85% (inactive).
